About 4,500 (80%) of roughly 5,600 compounds were called active. So high a share suggests a set chosen from earlier hits. Not all results are given here. A number with no mark means an inactive call. Cut-off read from the data, not from the text of the source: active = inhibition above about 10%; inactive = the rest.
Assay: GDH-TPI coupling enzyme inhibitors, artefact control for M. tuberculosis FBA inhibitor project, biochemical, fluorescence, high throughput (AID 652141)
Details: GDH-TPI coupled enzyme counterscreen, at 1 µM, stronger effect = higher value
For `Cc1cc(C)c2c(n1)sc1c(=O)n(-c3ccccc3)c(=O)[nH]c12`, the inhibition was 62.5% (active).
For `O=c1oc2ccccc2cc1-c1cn(-c2ccccc2)c(=S)[nH]1`, the inhibition was 13.5% (active).
In the case of `O=C(NC1CCN(Cc2ccccc2)CC1)c1cc(Br)c(Br)[nH]1`, the inhibition is reported as 764% [above what the read-out allows, likely interference] (active).
With `O=C(O)Cc1sc(-c2ccc(C(=O)O)cc2)nc1-c1ccccc1` the inhibition was -7.95%.
In the case of `CCc1c(C)c2ccc(OC3CCCCC3=O)cc2oc1=O` (stereo not given), the inhibition is reported as 78% (active).
With `c1cc(-c2ccc3[nH]ccc3c2)n2ccnc2c1` the inhibition was 62.4% (active).
In the case of `Cc1cc(C)c2c(NC(=O)C3CC3)nn(C)c2n1`, the inhibition is reported as 72.7% (active).
With `CCOC(=O)c1[nH]c2ccc(OC)cc2c1NC(=O)N1CCOCC1` the inhibition was 100% (active).
For `CCOC(=O)NN1C(=O)c2ccccc2NC1c1cccc(O)c1` (stereo not given), the inhibition was 100% (active).
In the case of `COc1ccccc1N1N=C(c2cccs2)CC1c1ccccc1` (stereo not given), the inhibition is reported as 46.6% (active).
For `CS(=O)(=O)Nc1ccc(C2=NN(S(C)(=O)=O)C(c3cccs3)C2)cc1` (stereo not given), the inhibition was -3.93%.
`Cc1ccc(C2Nc3ccccc3C(=O)N2CCN2CCNC2=O)cc1` (stereo not given) gave an inhibition of -5.86%.
`O=C1CC2(CCCCC2)Oc2ccc(OCC(=O)N3CCOCC3)cc21` showed an inhibition of 0.92%.
With `N#Cc1c(N)n(CCOC(=O)c2ccc(Cl)cc2)c2nc3ccccc3nc12` the inhibition was 27.5% (active).
For `COC(=O)c1c(-c2ccsc2)oc2ccc(-c3cc(OC)c(OC)c(OC)c3)cc12`, the inhibition was -4.81%.
With `COc1ccc(C2C3=C(CCCC3=O)N(CC(=O)O)C3=C2C(=O)CCC3)cc1` the inhibition was 107% (active).
In the case of `O=C(O)/C=C/c1cn(-c2ccccc2)nc1-c1cccs1`, the inhibition is reported as 76.6% (active).
For `Cc1cc(C)cc(NC(=O)CSc2ccccc2)c1`, the inhibition was 58.2% (active).
For `CCOC(=O)Cn1c(=O)n(Cc2ccc(OC)cc2)c(=O)c2cccnc21`, the inhibition was 730% [above what the read-out allows, likely interference] (active).
For `COc1ccc(C2CC(c3cccs3)=NN2c2ccccc2)cc1` (stereo not given), the inhibition was 23.7% (active).
In the case of `CCCCC(NS(=O)(=O)c1ccc(C)cc1)C(=O)Oc1ccc2c3c(c(=O)oc2c1)CCC3` (stereo not given), the inhibition is reported as 68.4% (active).
With `Cc1cc(=O)oc2c1ccc1ccccc12` the inhibition was 71.6% (active).
For `CC(C)n1c(-c2cccs2)nc2ccccc21`, the inhibition was 68.4% (active).
For `COCCCNC(=O)/C(C#N)=C/c1c(N2CCCCCC2)nc2ccccn2c1=O`, the inhibition was 50.5% (active).
For `CC[C@@H](C)[C@H](NC(=O)CCc1c(C)c2cc3c4c(oc3c(C)c2oc1=O)CCCC4)C(=O)O`, the inhibition was 83% (active).
In the case of `COc1ccccc1C(=O)Nc1ccc(OCC(=O)N2CCCCC2)cc1`, the inhibition is reported as 137% (active).
In the case of `CCc1ccc(-c2cc(C(=O)NCc3ccco3)c3ccccc3n2)s1`, the inhibition is reported as -5.16%.
For `CCN(C(=O)Nc1cccc2ccccc12)c1ccccc1`, the inhibition was 118% (active).
For `N#CC1(Nc2ccc3c4c(cccc24)CC3)CCCCC1`, the inhibition was 103% (active).
`COc1ccc(-c2cn3ccc(C)cc3n2)cc1` showed an inhibition of -5%.
With `COCc1cc(=O)oc2cc(NS(=O)(=O)c3ccc(C)cc3)ccc12` the inhibition was 51.2% (active).
In the case of `Cc1c(OC(C)C(=O)N[C@@H](Cc2ccccc2)C(=O)O)ccc2c3c(c(=O)oc12)CCCC3` (stereo not given in full), the inhibition is reported as -2.05%.
In the case of `COc1ccccc1NC(=O)COc1ccc(C(=O)OCC(=O)N(C(C)C)C(C)C)cc1OC`, the inhibition is reported as -2.75%.
Compound `NC(=O)C1CCN(C(=O)COc2ccc3c4c(c(=O)oc3c2)CCC4)CC1` has an inhibition of -5.33%.
For `CCCc1nc2oc3c(=O)[nH]cnc3c2c2c1COC(C)(C)C2`, the inhibition was 101% (active).
With `Cc1cc(=O)n2[nH]c(-c3cccc(Cl)c3)cc2n1` the inhibition was 82.4% (active).
In the case of `Oc1ccc(Br)cc1C=Nc1ccc2[nH]ncc2c1`, the inhibition is reported as 51.6% (active).
For `COc1ccc2oc(=O)c(C(=O)NCc3ccccn3)cc2c1`, the inhibition was -4.05%.
`CN(CCOc1ccccc1)C(=O)c1cc(-c2ccco2)nc2ccccc12` showed an inhibition of -2.35%.
For `CN(C)S(=O)(=O)c1ccc(N/C=C(\[N+](=O)[O-])S(=O)(=O)c2ccccc2)cc1`, the inhibition was -5.04%.
In the case of `Cn1cccc1-c1nc2ccccc2n1C`, the inhibition is reported as 9.72%.
In the case of `CCc1c(C)nc2cc(-c3cccs3)[nH]n2c1=O`, the inhibition is reported as 19.6% (active).
Work on `CCCc1cc(=O)oc2c(C)c(OCC(=O)N3CCC(C(=O)O)CC3)ccc12` yielded an inhibition of -7.26%.
In the case of `Cc1cc(OCC(=O)NCC(O)c2ccccc2)c2c(C)c(C)c(=O)oc2c1` (stereo not given), the inhibition is reported as 187% (active).
In the case of `OC[C@@H]1CN(Cc2cccs2)C[C@H](n2cnc3c(Nc4ccccc4)ncnc32)O1`, the inhibition is reported as 64.2% (active).
In the case of `O=C(NCc1ccccc1)c1onc(CSc2nc3ccccc3[nH]2)c1C(=O)NCc1ccccc1`, the inhibition is reported as 55.8% (active).
In the case of `Cc1cc(C)c2nc3nc(C)cc(C)c3c(N)c2c1`, the inhibition is reported as 22.9% (active).
With `CCNC(=S)Nc1ccc2c(c1)c(=O)n(C)n2Cc1ccc(Cl)cc1` the inhibition was -3.99%.
In the case of `CCN(CC)c1ccc2cc(C(=O)O)c(=O)oc2c1`, the inhibition is reported as 17.4% (active).
In the case of `Brc1cnc2ccccc2c1N1CCCCC1`, the inhibition is reported as 60.2% (active).
In the case of `COc1cc(/C=C/c2ccc(/C=C/c3cc(OC)c(OC)c(OC)c3)cc2)cc(OC)c1OC`, the inhibition is reported as 11.4% (active).
Work on `CC(=O)Nc1ccc(-c2nc3ccccc3o2)cc1` yielded an inhibition of -2.16%.
With `CC(C)n1ncc2c(C(=O)NCc3ccccc3CN(C)C)cc(C3CC3)nc21` the inhibition was 108% (active).
In the case of `CN(C(=O)c1ccccn1)c1nnc(-c2ccccn2)s1`, the inhibition is reported as 520% [above what the read-out allows, likely interference] (active).
For `CN(C)CCCn1c(N)c(C#N)c2nc(C#N)c(C#N)nc21`, the inhibition was 76.3% (active).
For `CCOC(=O)COc1nc(C)cc(C(F)(F)F)c1C#N`, the inhibition was 36.8% (active).
With `Cc1cc(=O)oc2c3c(cc(OCC(=O)NCC(O)c4ccccc4)c12)OC(C)(C)CC3` (stereo not given) the inhibition was 46.9% (active).
In the case of `CCCc1cc(=O)n2[nH]c(C)c(-c3ccc(Cl)cc3)c2n1`, the inhibition is reported as 108% (active).
`N#Cc1c(N2CCCCC2)nc(N)c2c(N)nc(SCC(=O)O)cc12` showed an inhibition of 8.17%.
For `Cc1cc(C)nc(SCc2cn3c(C)cc(C)nc3n2)n1`, the inhibition was 69.3% (active).
With `Cc1nn(C)c(Oc2ccccc2)c1CCNS(=O)(=O)c1ccc(F)cc1` the inhibition was 124% (active).
In the case of `CCOc1ccc2nc(NCCNS(=O)(=O)c3ccccc3)c(C#N)cc2c1`, the inhibition is reported as 15.8% (active).
For `COc1cccc2sc3cc(NCC[C@@H]4CCCN4C)ccc3c(=O)c12`, the inhibition was 69.2% (active).
In the case of `CCCCOc1ccc(-c2nnc(-c3ccco3)o2)cc1`, the inhibition is reported as 140% (active).
`C[C@H]1CN([C@@H](C)CO)C(=O)c2cc(Br)cnc2O[C@H]1CN(C)S(=O)(=O)c1cccs1` gave an inhibition of 2.73%.
For `CCCn1nc2cc(C(=O)NCc3ccccc3)ccc2c1OCC`, the inhibition was -3.32%.
For `CC(=O)c1sc2nc(SCC(=O)N3CCCCC3)[nH]c(=O)c2c1C`, the inhibition was 55.4% (active).
For `O=C(NCCc1ccccc1)c1ccc2c(c1)N(Cc1ccccc1)CCS2`, the inhibition was 29.2% (active).
In the case of `CCCC/C=C/c1cccc2nncn12`, the inhibition is reported as 54% (active).
In the case of `COc1ccc(-c2cc(C(=O)Nc3ccccc3O)c3ccccc3n2)cc1`, the inhibition is reported as 114% (active).
In the case of `CCCCNc1c(-c2cccc(Sc3ccc(OC)cc3)c2)nc2ccccn12`, the inhibition is reported as 32.5% (active).
For `Cc1cc(OCc2cc(C(=O)O)oc2C)c2c3c(c(=O)oc2c1)CCCC3`, the inhibition was 89.5% (active).
In the case of `Cc1ccc(-c2nc3ccccc3c(=O)n2-c2ccc(Br)cn2)cc1`, the inhibition is reported as 98.6% (active).
With `COc1ccc(-c2ccc(C(=O)NC(C)C)c3occc23)c(C)c1` the inhibition was 86.3% (active).
In the case of `CN(C(=O)COc1ccccc1)c1nnc(-c2ccncc2)s1`, the inhibition is reported as 513% [above what the read-out allows, likely interference] (active).
With `COCCNc1cc(-c2ccccc2)nc2cc(-c3cccc(F)c3)nn12` the inhibition was 133% (active).
In the case of `COc1ccc2sc(-c3ccc(N(C)C)cc3)c(-c3ccc4cc[nH]c4c3)c2c1`, the inhibition is reported as 55.2% (active).
In the case of `CCC(=O)Nc1c(S(=O)(=O)c2ccccc2)c2nc3ccccc3nc2n1Cc1ccccc1`, the inhibition is reported as 150% (active).
With `O=C1OCCN1C(=O)[C@H]1[C@H](c2ccc(F)cc2)C(c2ccccc2)=NN1c1ccc(Br)cc1` the inhibition was 38.6% (active).
For `CCOC(=O)c1c(-c2ccccc2)oc2ccc(OCC(=O)NN)cc12`, the inhibition was 74.7% (active).
For `Cc1cc(S(=O)(=O)c2cc3ccc(O)c(C)c3oc2=O)ccc1F`, the inhibition was 40.8% (active).
In the case of `Fc1ccc(COc2cccc(-c3n[nH]c(=S)o3)c2)cc1`, the inhibition is reported as 137% (active).
For `COc1ccc2c(c1OC)C(=O)N(c1ncn[nH]1)C2`, the inhibition was 53% (active).
In the case of `CC(C)OCCCNc1ncnc2c1[nH]c1ccc(F)cc12`, the inhibition is reported as 97.1% (active).
For `CC(C)(C)OC(=O)NNc1c2ccccc2nc2ccccc12`, the inhibition was -5.25%.
For `Cc1noc(C)c1COc1ccc2ccc(=O)oc2c1`, the inhibition was 42.7% (active).
With `CCOC(=O)N1CCC(NC(=O)c2cnn3ccccc23)CC1` the inhibition was 33.9% (active).
For `Cc1ccc(S(=O)(=O)N2C[C@@H](C)[C@]3(C2)[C@H](O)[C@H](OC(=O)NCc2ccccc2)C[C@H]2C(=O)N(c4ccccc4)C(=O)[C@H]23)cc1`, the inhibition was -1.04%.
For `CN(C(=O)c1cc2c(=O)n3ccccc3nc2s1)C1CCCCC1`, the inhibition was 46.3% (active).
In the case of `CCN1CCc2c(C#N)c(NCc3ccccc3)nc(NCCO)c2C1`, the inhibition is reported as 139% (active).
With `CC1(C(=O)NCc2ccco2)Cc2c(-c3ccc4c(c3)OCO4)ccnc2O1` (stereo not given) the inhibition was -4.87%.
For `CN1C(=O)c2ccc(NC(=O)c3c(F)c(F)c(F)c(F)c3F)cc2C1=O`, the inhibition was 651% [above what the read-out allows, likely interference] (active).
For `Cc1nc(COc2cc3oc(=O)cc(C)c3cc2Cl)cs1`, the inhibition was 171% (active).
In the case of `Cc1cnc(C(=O)OCC(=O)N2CCc3ccccc32)cn1`, the inhibition is reported as 99.3% (active).
For `COCC(C)OC(=O)c1c(N)n(CCCN2CCOCC2)c2nc3ccccc3nc12` (stereo not given), the inhibition was -2.55%.
